The list is not random: actives were taken first. Their share in the collection is about 3.2%.
IL-2 act – activators of IL-2 | hit rate 0.065% among 360,000 | IL-2 activation reporter assay, cell-based qHTS; stimulated with anti-CD3/CD4/CD28 beads; in transgenic mouse T cells | activation, % (series mostly up to about 46 µM); in the data active = activation above about 50%; inconclusive = mostly about 30% to 49%; also: 0% is about no effect
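EGFP and DsRed fluorescence is measured by plate cytometry in unstimulated transgenic mouse T cells exposed to compound for 60 minutes, then stimulated 18 hours at 37 degrees C with anti-CD3/anti-CD4 beads plus anti-CD28.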
Nrf2 activator – activators of Nrf2 (ARE) signaling; AID 624171; Potency, µM (titrated, usually from 46.1 µM), for the others: top-dose activation, actives largely listed as activators; hit rate 0.31% among 410,000; AREc32 ARE-luciferase reporter (MCF7-derived line), luminescence, 24 h; also: potency is read from the fitted curve at half-maximal effect; % of control where 0% means no effect; nearly all actives have a fitted effect of over 65% in size
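For detection, Steady-Glo was added and plates sat 30 min at RT; before that, AREc32_Fluc cells grown overnight in OPTI-MEM/5% FBS had been treated with 23 nL compound for 24 hr at 37 deg C.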
BRCA1 expr up – increases BRCA1 expression. Potency, µM (top dose mostly 46.1 µM), inactives show at the highest dose activation, most hits filed as activators. MCF7-BRCA1-FFLuc reporter, luminescence, 48 h; response scale: scaled: vehicle 0%, 10 µM genistein 100%. hit rate 1.1% among 380,000; also: potency is read from the fitted curve at half-maximal effect; nearly all actives have a fitted effect of over 80% in size
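Cells: MCF7-BRCA1-FFLuc, 2000/well. Exposure: 48 h, 37 °C, 5% CO2. Read: luminescence, 15 min post-substrate. Controls: genistein 10 microM (maximal activation), DMSO (neutral).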
Nrf2 inh – inhibitors of Nrf2 signaling; A549 ARE-Fluc reporter, luciferase luminescence, 18-24 h; Potency, µM (highest dose often 46 µM), without a hit: at the top dose activity change, negative = inhibition, usual class: inhibitors; hit rate 2.1% among 360,000; also: potency is read from the fitted curve at half-maximal effect; % is scaled to controls: 0 for no effect and ±100 for the full control effect; nearly all actives have a fitted effect of over 60% in size
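Reporter: ARE-Fluc in A549. Exposure: 18-24 h, 37 °C, 5% CO2, 5% FBS OPTI-MEM. Readouts: fluorescent cytotoxicity (CellTiter-Fluor), then luminescent Nrf2 signal after BugLite.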
A549 viability – A549 cytotoxicity, counter-screen for Nrf2 inhibitors. A549 ARE-Fluc cells, CellTiter-Fluor viability, 18-24 h. Potency, µM (titrated, usually from 46 µM), for the others: top-dose activity change, negative = cytotoxicity, usual class: inhibitors. hit rate 0.16% among 390,000; also: potency is read from the fitted curve at half-maximal effect; % is scaled to controls: 0 for no effect and ±100 for the full control effect
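A549 ARE_Fluc cells in 5% FBS OPTI-MEM were exposed to compounds in concentration-response for 18-24 h at 37 deg C. Viability was read by CellTiter-Fluor fluorescence (Ex 405/Em 525) after 30 min, before the luciferase read.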
p53 reactivation – mutant p53 re-activation in reporter cells | AID 504706 | H1299 p53-A138V BP100-luciferase reporter, luminescence, 24 h | hit rate 0.063% among 320,000 | Potency, µM (highest dose often 92.2 µM), inactives show at the top dose activity change, positive = activation, actives largely listed as activators; also: potency is read from the fitted curve at half-maximal effect; % of control where 0% means no effect; nearly all actives have a fitted effect of over 45% in size
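H1299 (p53-null), stable ts p53-A138V + BP100-Luc; 1000 cells/well, Opti-MEM/10% FBS; cpd 4 pt, 1:5; 24 h, 37 deg C, 5% CO2; detection reagent 10 min RT; luminescence.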
Starred values were filed as active, the others as inactive; ? = inconclusive; nt = no result shown; [ ] = another dose, or the depositor's remark. Unless noted, calls follow the shape of the dose curve; as a rule, active = well fitted curve in the direction sought with a large enough effect; inconclusive = small, poorly fitted or top-dose-only effect, or another doubt; inactive = no such curve, though single readings can be large; an effect the other way counts as inactive or inconclusive.

SMILES | IL-2 act | Nrf2 activator | BRCA1 expr up | Nrf2 inh | A549 viability | p53 reactivation
Cc1ccn2c(Nc3ccc(F)cc3)c(-c3ccccn3)nc2c1 | nt | 1% | nt | 16µM* | ? | nt
COc1ccc2c(c1)c(CC(=O)Nc1cc(C)ccc1C)c(C)n2C(=O)c1ccc(Cl)cc1 | 0 | 4% | -25% | -9% | -1% | -8%
COc1cccc(C2C(=O)N(C3CCCCC3)CC(=O)N2CCc2ccc(OC)c(OC)c2)c1 (stereo unspecified) | nt | 3% | nt | nt | -2% | nt
COC(=O)c1sccc1NC(=O)c1cccc(Cl)c1 | 0 | 8.9µM* | -70% | 5% | 4% | nt
CN(C)c1ccc(-c2nc3ccc(Cl)cn3c2Nc2ccc3c(c2)OCCO3)cc1 | nt | 4% | 10µM* | ? | 12% | nt
CCN(CC)c1ccc(NC2=C(Cl)C(=O)c3ccccc3C2=O)cc1 | 1 | ? | -85% | ? | 21µM* | -36%
O=C(Nc1ccccc1)N1N=CCC1c1ccccc1 (stereo unspecified) | 0 | 0% | 49% | 2% | -2% | -1%
O=C(Nc1cccnc1)c1cnn2c(C(F)F)cc(C3CC3)nc12 | -2 | 2% | -35% | nt | -2% | nt
COc1ccccc1N1C(=O)N(C(C)=O)C2C1Nc1ccccc1N2C (stereo unspecified) | 5 | -3% | -111% | ? | 12µM* | 11%
O=C(CCOc1ccccc1F)N1CCN(c2ccccc2O)CC1 | 1 | 3% | 11µM* | 0% | -1% | 13%
O=C(NCC(O)c1ccccc1)c1cccs1 (stereo unspecified) | 0 | -1% | 7.1µM* | ? | 1% | 15%
Cc1ccc(-n2nc3c(N4CCC(C(=O)NC5CCCCC5)CC4)nnc(C)c3c2C)cc1 | nt | 1% | nt | 16% | -5% | nt
CCc1nn2c(-c3ccco3)ccnc2c1-c1ccc(F)cc1 | nt | ? | -21% | ? | -14% | nt
CN(C)/[N+]([O-])=N/Oc1ccc([N+](=O)[O-])cc1[N+](=O)[O-] | nt | nt | -36% | nt | nt | nt
CC(=O)c1ccc(Nc2ccc(-c3ccccc3C)nn2)cc1 | -2 | 2% | 6.3µM* | ? | -1% | 4%
CN(C)c1ccc(C=Nc2ccc(N(C)C)cc2)cc1 | -1 | 0% | -37% | nt | -12% | 40µM*
Cc1c(NC(=O)c2ccc(Cl)cc2)cc(C(C)C)c(O)c1S(=O)(=O)c1ccc(Cl)cc1 | nt | 5% | 87% | 17% | -5% | nt
COCCn1c(=O)[nH]c2cc(C(=O)N3CCN(Cc4ccc5c(c4)OCO5)CC3)ccc2c1=O | 0 | -1% | 0% | 12µM* | -2% | nt
CCOC(=O)N1CCN(c2ncnc3c2[nH]c2ccc(OC)cc23)CC1 | -1 | 3% | -32% | ? | -10% | -15%
O=C(Nc1ccccc1)c1ccc(S(=O)(=O)N2CCOCC2)cc1 | 1 | 0% | 24% | ? | 7% | 1%
COc1cc(NC(=S)Nc2ccccn2)c(OC)cc1Cl | 0 | 4µM* | -33% | -13% | 1% | 11%
CN1CCN(c2ccc(-c3nc(-c4ccccc4)no3)cc2[N+](=O)[O-])CC1 | nt | 4% | -1% | ? | 0% | nt
O=C(C1COc2ccccc2O1)N1CCCC1 (stereo unspecified) | -3 | -1% | 7% | 18% | 1% | 0%
CCc1ccccc1NC(=O)c1cnc(N2CCCCC2)c2ccccc12 | nt | 0% | nt | nt | 12% | nt
O=C(COc1ccc(-c2ccccc2)cc1)Nc1cccnc1 | 0 | -1% | 6% | 16µM* | -16% | 9%
SMILES | IL-2 act | Nrf2 activator | BRCA1 expr up | Nrf2 inh | A549 viability | p53 reactivation
O=C(OCc1ccccc1F)c1ccc2c(c1)-c1ccccc1C2=O | 3 | 1% | 7.1µM* | ? | 13% | ?
COc1ccc(CNC(=O)CCn2c(=O)c3cccn3c3ccc(F)cc32)cc1OC | nt | 2% | nt | ? | 6% | nt
COc1ccc(-c2noc(CCCC(=O)Nc3ccc(C(N)=O)cc3)n2)cc1 | -1 | -3% | -54% | nt | -2% | 11%
Nn1c(-c2ccc(F)cc2)nc2ccccc2c1=O | -3 | 2% | 15% | -7% | 10% | 0%
COc1ccc(-c2cc(-c3ccccc3O)[nH]n2)cc1OC | -1 | 11% | ? | 73% | -15% | ?
COc1ccccc1NC(=O)C(=O)/C=C(\O)c1ccccc1 | -1 | 28% | 2.8µM* | 9% | -5% | 9%
COc1cc(-c2ccc3c(=O)c4ccccc4n(C)c3c2)cc(OC)c1OC | -1 | 1% | -6% | 13µM* | ? | ?
O=C(N/N=C/c1cc(O)ccc1[N+](=O)[O-])c1ccc2c(c1)OCCO2 | 1 | 8% | 80% | -19% | -7% | 0%
O=C(Nc1cccc(C(=O)NC2CC2)c1)c1ccc(Cl)c(S(=O)(=O)N2CCOCC2)c1 | 0 | -1% | -18% | -10% | -1% | -6%
COc1ccc(CNC(=O)C2CCCN(S(=O)(=O)c3ccc4c(c3)CCCN4C(C)=O)C2)cc1 (stereo unspecified) | -5 | 0% | -31% | 21µM* | 0% | -2%
O=C(NCc1ccccc1)C(c1ccccc1F)n1c(=O)c(-c2cc3ccccc3[nH]2)nc2ccccc21 (stereo unspecified) | -1 | nt | nt | nt | nt | nt
Cc1ccc(NS(=O)(=O)c2cc3c4c(cccc4c2)C(=O)NC3=O)cc1C | -1 | 2% | -27% | 15µM* | -9% | -6%
CCCn1nc([N+](=O)[O-])c(C(C#N)c2nc3ccccc3o2)c(Cl)c1=O (stereo unspecified) | -3 | 5% | -69% | 10% | ? | -2%
CS(=O)(=O)N1CCc2cc(S(=O)(=O)NCc3ccccc3Cl)ccc21 | nt | 0% | nt | nt | 3% | nt
COCCOc1ccc(C(F)(F)F)cc1NC(=O)c1ccc(C)cc1 | -1 | 11µM* | -45% | -1% | 0% | -2%
Cc1cc(C)cc(NC(=O)Nc2cccs2)c1 | nt | ? | nt | ? | -6% | nt
CCc1ccc(C(=O)NC(=S)Nc2ccc3c(c2)OCCO3)cc1 | 0 | 4% | 6.3µM* | ? | 1% | ?
COc1ccccc1N1C(=O)c2ccccc2NC1c1ccncc1 (stereo unspecified) | 1 | -1% | 0% | nt | -6% | 3%
O=C(Cn1ncc2c3ccccc3n(Cc3ccccc3F)c2c1=O)N1CCCCCC1 | nt | 0% | nt | ? | -3% | nt
FC(F)Oc1ccc(-c2csc(=Nc3cccnc3)n2CC2CCCO2)cc1 (stereo unspecified) | -1 | 1% | -22% | 15µM* | 0% | -1%
Nc1nc(N)c(Cc2ccc(Cl)cc2Cl)c(N)n1 | -1 | 2% | -10% | 18µM* | -14% | 1%
CCOC(=O)c1c(N)n(-c2ccc(Cl)c(Cl)c2)c2nc3ccccc3nc12 | nt | -1% | 15% | 7% | 2% | nt

Screening results deposited in PubChem BioAssay by National Center for Advancing Translational Sciences (NCATS).
